What was measured:
Assay in all cases: DAPPL (digital affinity profiling via proximity ligation, sequencing); 10 mM Tris-HCl pH 7.5, 50 mM NaCl, 1 mM DTT, 4% glycerol, room temperature, 30 min; GST-TFs on glutathione beads, 16-mer random dsDNA library, 0.1% formaldehyde crosslink after washing; high values mean tight binding
FLI1 = biological target: T1, FLI1 (Homo sapiens, UniProt Q01543 1-452); conditions: protein: recombinant; tags: N-terminal GST; dsDNA, one strand shown
T1 sequence: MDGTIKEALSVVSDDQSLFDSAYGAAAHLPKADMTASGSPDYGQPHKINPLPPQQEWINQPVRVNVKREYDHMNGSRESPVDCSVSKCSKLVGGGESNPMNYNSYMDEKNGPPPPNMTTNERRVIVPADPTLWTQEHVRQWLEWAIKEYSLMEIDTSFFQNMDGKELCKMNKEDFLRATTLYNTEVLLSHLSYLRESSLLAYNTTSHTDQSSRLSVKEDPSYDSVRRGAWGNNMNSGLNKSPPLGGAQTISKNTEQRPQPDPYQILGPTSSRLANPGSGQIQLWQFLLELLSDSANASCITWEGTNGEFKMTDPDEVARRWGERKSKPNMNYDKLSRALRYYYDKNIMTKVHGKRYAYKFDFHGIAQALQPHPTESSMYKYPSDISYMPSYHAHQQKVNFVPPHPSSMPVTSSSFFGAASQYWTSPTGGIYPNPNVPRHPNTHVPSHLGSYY
In short: (§1)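 A tag-only sample was pooled with DNA-barcoded human transcription factors that had been expressed in yeast as GST fusions and captured on glutathione beads. The pools were incubated for 30 min at room temperature with 200 nmole of a random double-stranded 16-mer DNA library in Tris/NaCl/DTT/glycerol buffer, then washed, crosslinked with 0.1% formaldehyde, proximity-ligated (BsaI/T4 ligase, 1 h, 37 °C), PCR-amplified and sequenced on an Illumina NextSeq500. Binding signal is each hexamer's read frequency for a factor divided by its frequency for the tag-only sample.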

ELK1 = biological target: T2, ELK1 (Homo sapiens, UniProt P19419 1-428); conditions: protein: recombinant; tags: N-terminal GST; dsDNA, one strand shown
T2 sequence: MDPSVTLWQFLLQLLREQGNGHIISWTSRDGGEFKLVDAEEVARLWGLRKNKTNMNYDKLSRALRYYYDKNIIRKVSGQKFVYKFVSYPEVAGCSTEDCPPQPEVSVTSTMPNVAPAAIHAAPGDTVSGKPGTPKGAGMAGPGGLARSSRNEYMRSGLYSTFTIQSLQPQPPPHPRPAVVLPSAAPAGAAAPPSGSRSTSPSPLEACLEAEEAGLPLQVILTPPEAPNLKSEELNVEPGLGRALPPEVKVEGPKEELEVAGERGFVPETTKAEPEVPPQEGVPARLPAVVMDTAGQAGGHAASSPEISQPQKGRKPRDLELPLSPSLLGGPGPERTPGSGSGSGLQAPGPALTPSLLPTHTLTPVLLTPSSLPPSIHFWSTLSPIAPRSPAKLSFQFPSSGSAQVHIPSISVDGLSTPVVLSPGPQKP
In short: as §1

GABPA = biological target: T3, GABPA (Homo sapiens, UniProt Q06546 1-454); conditions: protein: recombinant; tags: N-terminal GST; dsDNA, one strand shown
T3 sequence: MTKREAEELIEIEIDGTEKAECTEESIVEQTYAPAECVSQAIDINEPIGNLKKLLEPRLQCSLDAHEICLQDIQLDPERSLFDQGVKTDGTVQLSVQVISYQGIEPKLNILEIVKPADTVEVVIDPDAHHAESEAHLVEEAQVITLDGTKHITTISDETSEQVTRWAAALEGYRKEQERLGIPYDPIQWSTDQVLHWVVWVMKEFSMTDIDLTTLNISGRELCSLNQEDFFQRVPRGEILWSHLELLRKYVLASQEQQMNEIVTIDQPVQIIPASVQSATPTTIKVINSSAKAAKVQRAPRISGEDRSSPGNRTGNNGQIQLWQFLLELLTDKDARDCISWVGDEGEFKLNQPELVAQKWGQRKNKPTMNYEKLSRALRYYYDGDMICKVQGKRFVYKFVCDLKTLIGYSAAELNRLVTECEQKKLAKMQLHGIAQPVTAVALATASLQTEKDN
In short: as §1

ERG = biological target: T4, ERG (Homo sapiens, UniProt P11308 1-479); conditions: protein: recombinant; tags: N-terminal GST; dsDNA, one strand shown
T4 sequence: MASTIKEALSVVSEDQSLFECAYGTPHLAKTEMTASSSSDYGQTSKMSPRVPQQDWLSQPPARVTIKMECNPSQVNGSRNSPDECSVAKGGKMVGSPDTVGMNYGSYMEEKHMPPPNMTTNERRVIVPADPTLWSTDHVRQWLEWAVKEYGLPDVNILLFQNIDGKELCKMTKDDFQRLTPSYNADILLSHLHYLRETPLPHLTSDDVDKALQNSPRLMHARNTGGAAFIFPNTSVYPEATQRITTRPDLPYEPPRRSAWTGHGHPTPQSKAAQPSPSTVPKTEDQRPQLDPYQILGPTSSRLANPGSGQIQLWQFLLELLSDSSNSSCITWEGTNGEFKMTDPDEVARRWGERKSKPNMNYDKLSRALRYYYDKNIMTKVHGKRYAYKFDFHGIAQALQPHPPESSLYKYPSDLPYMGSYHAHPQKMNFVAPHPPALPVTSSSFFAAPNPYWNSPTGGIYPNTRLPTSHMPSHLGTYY
In short: as §1

ELF1 = ELF1 (Homo sapiens, UniProt P32519 1-619); conditions: protein: recombinant; tags: N-terminal GST; dsDNA, one strand shown
Chain of ELF1 (P32519 whole entry): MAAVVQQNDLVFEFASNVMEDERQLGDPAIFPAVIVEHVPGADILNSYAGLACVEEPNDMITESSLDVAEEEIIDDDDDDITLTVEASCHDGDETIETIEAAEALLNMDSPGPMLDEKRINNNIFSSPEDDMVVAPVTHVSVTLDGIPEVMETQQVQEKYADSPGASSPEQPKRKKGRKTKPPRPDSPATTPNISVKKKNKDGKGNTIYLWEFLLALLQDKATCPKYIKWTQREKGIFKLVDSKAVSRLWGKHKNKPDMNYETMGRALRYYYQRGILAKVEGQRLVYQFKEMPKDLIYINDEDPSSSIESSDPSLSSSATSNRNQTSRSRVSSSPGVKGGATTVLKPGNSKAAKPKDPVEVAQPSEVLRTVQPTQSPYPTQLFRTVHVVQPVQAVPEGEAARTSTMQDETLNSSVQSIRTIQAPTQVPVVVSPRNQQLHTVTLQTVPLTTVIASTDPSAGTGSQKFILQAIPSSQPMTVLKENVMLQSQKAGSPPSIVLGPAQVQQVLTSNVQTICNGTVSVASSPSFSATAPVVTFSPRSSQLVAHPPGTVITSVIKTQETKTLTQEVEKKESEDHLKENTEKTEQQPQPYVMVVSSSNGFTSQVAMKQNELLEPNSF
In short: as §1

EHF = biological target: T5, EHF (Homo sapiens, UniProt Q9NZC4 1-300); conditions: protein: recombinant; tags: N-terminal GST; dsDNA, one strand shown
T5 sequence: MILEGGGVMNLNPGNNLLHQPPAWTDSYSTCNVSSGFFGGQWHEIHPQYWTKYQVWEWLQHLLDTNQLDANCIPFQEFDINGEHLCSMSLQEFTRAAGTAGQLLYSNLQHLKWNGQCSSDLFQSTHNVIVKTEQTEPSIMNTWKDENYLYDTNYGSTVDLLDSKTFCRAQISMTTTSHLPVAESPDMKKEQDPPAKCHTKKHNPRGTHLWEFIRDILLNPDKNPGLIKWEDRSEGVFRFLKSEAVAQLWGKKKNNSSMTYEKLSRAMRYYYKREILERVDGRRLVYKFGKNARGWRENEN
In short: as §1

SPI1 = SPI1 (Homo sapiens, UniProt P17947 1-270); conditions: protein: recombinant; tags: N-terminal GST; dsDNA, one strand shown
In short: as §1

SPIB = SPIB (Homo sapiens, UniProt Q01892 1-262); conditions: protein: recombinant; tags: N-terminal GST; dsDNA, one strand shown
Chain of SPIB (Q01892 whole entry): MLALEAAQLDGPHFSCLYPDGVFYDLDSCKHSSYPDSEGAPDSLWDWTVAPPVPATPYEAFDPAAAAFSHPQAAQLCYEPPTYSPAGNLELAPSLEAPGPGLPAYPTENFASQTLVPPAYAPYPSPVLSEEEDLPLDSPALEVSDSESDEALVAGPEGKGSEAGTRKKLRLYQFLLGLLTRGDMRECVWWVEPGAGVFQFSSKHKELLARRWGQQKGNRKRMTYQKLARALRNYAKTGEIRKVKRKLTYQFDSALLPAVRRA
In short: as §1

FEV = biological target: T6, FEV (Homo sapiens, UniProt Q99581 1-238); conditions: protein: recombinant; tags: N-terminal GST; dsDNA, one strand shown
T6 sequence: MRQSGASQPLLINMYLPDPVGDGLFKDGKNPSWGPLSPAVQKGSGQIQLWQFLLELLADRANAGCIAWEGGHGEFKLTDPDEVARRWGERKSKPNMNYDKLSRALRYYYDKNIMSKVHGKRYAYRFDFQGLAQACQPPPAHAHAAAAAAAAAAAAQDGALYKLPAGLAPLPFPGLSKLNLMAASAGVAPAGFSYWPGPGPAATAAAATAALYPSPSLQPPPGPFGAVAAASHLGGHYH
In short: as §1

ETV5 = ETV5 (Homo sapiens, UniProt P41161 1-510); conditions: protein: recombinant; tags: N-terminal GST; dsDNA, one strand shown
Chain of ETV5 (P41161 whole entry): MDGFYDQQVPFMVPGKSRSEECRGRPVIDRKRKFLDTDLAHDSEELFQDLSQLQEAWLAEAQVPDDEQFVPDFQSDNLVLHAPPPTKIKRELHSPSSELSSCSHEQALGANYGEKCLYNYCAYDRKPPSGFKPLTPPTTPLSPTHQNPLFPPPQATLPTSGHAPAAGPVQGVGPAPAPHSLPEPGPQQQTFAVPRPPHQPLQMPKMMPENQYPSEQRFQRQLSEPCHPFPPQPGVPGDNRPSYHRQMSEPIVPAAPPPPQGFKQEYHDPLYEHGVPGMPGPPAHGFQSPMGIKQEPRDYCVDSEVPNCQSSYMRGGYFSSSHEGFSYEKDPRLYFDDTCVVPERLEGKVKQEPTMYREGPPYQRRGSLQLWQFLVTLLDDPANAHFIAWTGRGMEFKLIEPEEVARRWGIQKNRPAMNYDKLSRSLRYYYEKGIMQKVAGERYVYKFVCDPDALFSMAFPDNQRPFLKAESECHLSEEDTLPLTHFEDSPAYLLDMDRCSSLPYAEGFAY
In short: as §1

HSF1 = HSF1 (Homo sapiens, UniProt Q00613 1-529); conditions: protein: recombinant; tags: N-terminal GST; chain copies: 3; dsDNA, one strand shown
Chain of HSF1 (Q00613 whole entry): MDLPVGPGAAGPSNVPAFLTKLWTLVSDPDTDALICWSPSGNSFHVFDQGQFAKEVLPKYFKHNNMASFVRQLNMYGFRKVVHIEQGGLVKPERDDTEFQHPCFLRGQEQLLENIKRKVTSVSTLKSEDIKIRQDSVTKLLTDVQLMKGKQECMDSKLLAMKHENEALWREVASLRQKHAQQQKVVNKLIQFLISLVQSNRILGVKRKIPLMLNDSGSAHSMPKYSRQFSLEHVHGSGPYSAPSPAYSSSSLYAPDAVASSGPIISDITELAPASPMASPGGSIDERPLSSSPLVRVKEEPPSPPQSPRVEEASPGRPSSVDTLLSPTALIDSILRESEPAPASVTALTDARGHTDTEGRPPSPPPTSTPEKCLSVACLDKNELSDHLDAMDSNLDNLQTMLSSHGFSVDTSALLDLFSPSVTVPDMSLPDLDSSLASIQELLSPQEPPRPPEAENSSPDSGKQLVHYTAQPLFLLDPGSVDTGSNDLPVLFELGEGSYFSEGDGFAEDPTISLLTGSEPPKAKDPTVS
In short: as §1

SPIC = biological target: T7, SPIC (Homo sapiens, UniProt Q8N5J4 1-248); conditions: protein: recombinant; tags: N-terminal GST; dsDNA, one strand shown
T7 sequence: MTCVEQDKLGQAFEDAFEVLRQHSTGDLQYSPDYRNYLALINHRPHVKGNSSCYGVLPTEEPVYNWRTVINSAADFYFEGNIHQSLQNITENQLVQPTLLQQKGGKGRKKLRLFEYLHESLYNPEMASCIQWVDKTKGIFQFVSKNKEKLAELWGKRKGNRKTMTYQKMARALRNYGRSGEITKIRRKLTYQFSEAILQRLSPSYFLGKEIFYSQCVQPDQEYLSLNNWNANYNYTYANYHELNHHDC
In short: as §1

ELF4 = ELF4 (Homo sapiens, UniProt Q99607 1-663); conditions: protein: recombinant; tags: N-terminal GST; dsDNA, one strand shown
Chain of ELF4 (Q99607 whole entry): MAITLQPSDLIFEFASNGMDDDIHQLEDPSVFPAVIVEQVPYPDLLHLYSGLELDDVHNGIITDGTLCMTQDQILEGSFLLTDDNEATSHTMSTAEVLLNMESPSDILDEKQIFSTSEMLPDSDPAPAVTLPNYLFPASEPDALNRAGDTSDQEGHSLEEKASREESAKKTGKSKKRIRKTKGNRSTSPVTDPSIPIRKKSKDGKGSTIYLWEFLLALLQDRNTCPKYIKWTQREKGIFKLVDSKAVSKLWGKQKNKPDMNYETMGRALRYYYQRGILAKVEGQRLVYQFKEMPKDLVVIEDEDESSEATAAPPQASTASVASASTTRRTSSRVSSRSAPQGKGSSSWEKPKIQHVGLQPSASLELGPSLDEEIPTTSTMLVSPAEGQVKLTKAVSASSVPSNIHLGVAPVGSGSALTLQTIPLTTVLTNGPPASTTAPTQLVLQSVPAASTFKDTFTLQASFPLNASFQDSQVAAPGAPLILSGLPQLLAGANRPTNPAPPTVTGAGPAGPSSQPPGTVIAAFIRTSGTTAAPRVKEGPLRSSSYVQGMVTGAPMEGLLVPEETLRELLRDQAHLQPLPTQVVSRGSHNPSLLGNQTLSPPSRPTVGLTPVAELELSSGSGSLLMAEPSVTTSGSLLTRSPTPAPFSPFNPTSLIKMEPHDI
In short: as §1

ELK4 = biological target: T8, ELK4 (Homo sapiens, UniProt P28324-2 1-405); conditions: protein: recombinant; tags: N-terminal GST; dsDNA, one strand shown
T8 sequence: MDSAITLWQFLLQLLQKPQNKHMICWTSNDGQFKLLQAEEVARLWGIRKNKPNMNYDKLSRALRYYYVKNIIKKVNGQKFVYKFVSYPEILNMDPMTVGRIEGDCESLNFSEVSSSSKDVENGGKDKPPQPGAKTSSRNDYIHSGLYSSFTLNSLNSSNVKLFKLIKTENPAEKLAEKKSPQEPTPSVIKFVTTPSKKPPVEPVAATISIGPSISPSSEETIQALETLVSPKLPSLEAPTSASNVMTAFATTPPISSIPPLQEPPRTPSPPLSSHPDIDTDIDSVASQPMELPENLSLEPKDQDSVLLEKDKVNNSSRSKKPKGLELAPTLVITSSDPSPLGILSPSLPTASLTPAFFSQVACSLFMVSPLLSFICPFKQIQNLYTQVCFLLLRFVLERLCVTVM
In short: as §1

ETV2 = biological target: T9, ETV2 (Homo sapiens, UniProt O00321 1-342); conditions: protein: recombinant; tags: N-terminal GST; dsDNA, one strand shown
T9 sequence: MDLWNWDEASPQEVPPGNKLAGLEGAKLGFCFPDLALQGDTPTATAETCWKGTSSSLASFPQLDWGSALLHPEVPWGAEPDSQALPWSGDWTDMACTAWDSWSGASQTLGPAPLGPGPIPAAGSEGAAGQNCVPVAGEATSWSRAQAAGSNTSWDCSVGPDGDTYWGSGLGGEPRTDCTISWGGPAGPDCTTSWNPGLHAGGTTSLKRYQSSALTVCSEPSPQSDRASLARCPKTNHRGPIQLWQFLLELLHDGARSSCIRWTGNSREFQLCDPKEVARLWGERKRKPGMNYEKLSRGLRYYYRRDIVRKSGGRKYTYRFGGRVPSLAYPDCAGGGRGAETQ
In short: as §1

ELF3 = biological target: T10, ELF3 (Homo sapiens, UniProt P78545 1-371); conditions: protein: recombinant; tags: N-terminal GST; dsDNA, one strand shown
T10 sequence: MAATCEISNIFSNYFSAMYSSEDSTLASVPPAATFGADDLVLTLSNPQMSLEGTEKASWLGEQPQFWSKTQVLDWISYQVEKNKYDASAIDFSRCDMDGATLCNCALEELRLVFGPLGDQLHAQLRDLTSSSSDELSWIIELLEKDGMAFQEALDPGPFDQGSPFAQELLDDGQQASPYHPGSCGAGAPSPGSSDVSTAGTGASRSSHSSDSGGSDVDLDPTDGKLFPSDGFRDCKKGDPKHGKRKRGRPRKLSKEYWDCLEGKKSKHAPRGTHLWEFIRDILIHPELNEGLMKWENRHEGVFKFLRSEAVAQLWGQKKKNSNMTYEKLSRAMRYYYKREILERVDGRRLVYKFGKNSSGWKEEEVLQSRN
In short: as §1

CRX = CRX (Homo sapiens, UniProt O43186 1-299); conditions: protein: recombinant; tags: N-terminal GST; dsDNA, one strand shown
Chain of CRX (O43186 whole entry): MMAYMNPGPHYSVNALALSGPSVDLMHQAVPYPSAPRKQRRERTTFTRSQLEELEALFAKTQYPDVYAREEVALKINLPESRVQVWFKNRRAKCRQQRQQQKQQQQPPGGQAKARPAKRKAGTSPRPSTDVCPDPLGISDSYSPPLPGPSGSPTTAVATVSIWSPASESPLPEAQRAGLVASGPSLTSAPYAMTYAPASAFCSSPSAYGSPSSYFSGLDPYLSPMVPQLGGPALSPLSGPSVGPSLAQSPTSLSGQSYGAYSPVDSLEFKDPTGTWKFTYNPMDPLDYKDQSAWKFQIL
In short: as §1

ETV1 = ETV1 (Homo sapiens, UniProt P50549 1-477); conditions: protein: recombinant; tags: N-terminal GST; dsDNA, one strand shown
Chain of ETV1 (P50549 whole entry): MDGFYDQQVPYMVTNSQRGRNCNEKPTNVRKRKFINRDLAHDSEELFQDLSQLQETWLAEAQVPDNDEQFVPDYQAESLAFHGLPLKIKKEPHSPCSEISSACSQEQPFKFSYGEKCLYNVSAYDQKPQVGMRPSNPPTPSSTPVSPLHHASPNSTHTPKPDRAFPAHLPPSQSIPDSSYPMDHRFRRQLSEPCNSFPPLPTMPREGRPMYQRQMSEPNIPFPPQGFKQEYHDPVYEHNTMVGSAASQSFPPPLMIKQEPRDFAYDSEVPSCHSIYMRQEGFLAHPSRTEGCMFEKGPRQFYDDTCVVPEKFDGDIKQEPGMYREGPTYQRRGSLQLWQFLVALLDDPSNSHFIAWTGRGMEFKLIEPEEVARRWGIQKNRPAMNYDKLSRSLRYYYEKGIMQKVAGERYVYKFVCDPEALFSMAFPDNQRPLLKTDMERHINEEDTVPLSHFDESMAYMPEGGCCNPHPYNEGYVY
In short: as §1

Sequence: AGGCTC
- binding signal (FLI1): 1.04 fold enrichment (6-mer frequency, TF over GST control)
- binding signal (ELK1): 1.03 fold enrichment (6-mer frequency, TF over GST control)
- binding signal (GABPA): 1.12 fold enrichment (6-mer frequency, TF over GST control)
- binding signal (ERG): 1.06 fold enrichment (6-mer frequency, TF over GST control)
- binding signal (ELF1): 1.12 fold enrichment (6-mer frequency, TF over GST control)
- binding signal (EHF): 1.08 fold enrichment (6-mer frequency, TF over GST control)
- binding signal (SPI1): 1.02 fold enrichment (6-mer frequency, TF over GST control)
- binding signal (SPIB): 1.03 fold enrichment (6-mer frequency, TF over GST control)
- binding signal (FEV): 1.06 fold enrichment (6-mer frequency, TF over GST control)
- binding signal (ETV5): 1.02 fold enrichment (6-mer frequency, TF over GST control)
- binding signal (HSF1): 1.14 fold enrichment (6-mer frequency, TF over GST control)
- binding signal (SPIC): 1.15 fold enrichment (6-mer frequency, TF over GST control)
- binding signal (ELF4): 1.07 fold enrichment (6-mer frequency, TF over GST control)
- binding signal (ELK4): 1.06 fold enrichment (6-mer frequency, TF over GST control)
- binding signal (ETV2): 1.01 fold enrichment (6-mer frequency, TF over GST control)
- binding signal (ELF3): 1.02 fold enrichment (6-mer frequency, TF over GST control)
- binding signal (CRX): 1.29 fold enrichment (6-mer frequency, TF over GST control)
- binding signal (ETV1): 1.06 fold enrichment (6-mer frequency, TF over GST control)

From paper PMC7862700, “An all-to-all approach to the identification of sequence-specific readers for epigenetic DNA modifications on cytosine”
